# NPSR antag – qHTS Assay for Antagonists of the Neuropeptide S Receptor: cAMP Signal Transduction | Q6W5P4 | CHO-NPSR cells, cAMP TR-FRET, antagonist mode | Potency, µM (highest dose often 38.3 µM), for the others: at the top dose activity change, negative = inhibition, most hits filed as inhibitors | 220,000 tested, 1% active | AID 1461, 2008; also: potency is read from the fitted curve at half-maximal effect; % is scaled to controls: 0 for no effect and ±100 for the full control effect; nearly all actives have a fitted effect of over 50% in size
# Target sequence (Q6W5P4 whole entry, looked up): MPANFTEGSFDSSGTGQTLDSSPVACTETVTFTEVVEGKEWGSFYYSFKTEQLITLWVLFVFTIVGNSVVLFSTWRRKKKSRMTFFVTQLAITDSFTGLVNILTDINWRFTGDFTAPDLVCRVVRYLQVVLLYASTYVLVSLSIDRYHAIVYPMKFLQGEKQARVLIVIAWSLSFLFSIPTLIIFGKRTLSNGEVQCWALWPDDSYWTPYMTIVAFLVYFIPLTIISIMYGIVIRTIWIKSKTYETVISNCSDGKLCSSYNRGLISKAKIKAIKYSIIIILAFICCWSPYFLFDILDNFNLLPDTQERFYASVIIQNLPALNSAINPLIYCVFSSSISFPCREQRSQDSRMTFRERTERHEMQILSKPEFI
# PNC inhibitor – High Content Assay for Compounds that inhibit the Assembly of the Perinucleolar Compartment | activity change (PNC), negative = inhibition, % at 10 µM | AID 2417, 2010 | PC3M PTB-GFP, PNC prevalence imaging, 16 h; stronger effect = lower value | 140,000 tested, 3.1% active;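 active = readout at or below -70, meaning at least 70% loss of cells showing the perinucleolar compartment, a nuclear body marking cancer cells; inconclusive = readout between -30 and a set limit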;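 also: plate controls were DMSO wells for no effect and camptothecin positive control wells for full effect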
#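 Compounds are pinned in duplicate onto adhered PC3M cells stably expressing GFP-tagged PTB and incubated 16 h at 37 C. Cells are then fixed, nuclei stained with Hoechst, and PNC-positive cells counted.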
# IMPase cell inh – qHTS Assay for Identifying the Cell-Membrane Permeable IMPase Inhibitors | inhibition (IP1 accumulation), % at 46.1 µM | 120,000 tested, under 10 active | CHO-M1 cells, IP1 accumulation, HTRF TR-FRET ratio | Inositol monophosphatase 1 (Rattus norvegicus), P97697; active = well fitted curve in the direction sought with a large enough effect in the signal ratio, not every such curve was filed as active; inconclusive = small, poorly fitted or top-dose-only effect, or a change in a side signal; inactive = no such curve, though single readings can be large or run the other way; the % refers to the signal ratio;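 also: cells stimulated with carbachol in lithium chloride buffer; plate controls were DMSO basal wells for no effect and reference inhibitor wells for full effect; higher means more IMPase inhibition seen as more IP1 and lower FRET ratio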
# Target sequence (P97697 whole entry, looked up): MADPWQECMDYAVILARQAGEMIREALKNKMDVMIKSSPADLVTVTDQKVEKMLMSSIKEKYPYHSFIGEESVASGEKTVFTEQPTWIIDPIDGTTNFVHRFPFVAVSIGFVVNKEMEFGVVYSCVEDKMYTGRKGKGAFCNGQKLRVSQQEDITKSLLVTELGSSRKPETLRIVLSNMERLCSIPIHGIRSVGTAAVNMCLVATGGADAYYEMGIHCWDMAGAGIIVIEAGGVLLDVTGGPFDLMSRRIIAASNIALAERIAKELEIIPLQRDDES
#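 Seeded CHO-M1 cells were dosed with compound at up to 46 uM, stimulated with carbachol for 30 min, then lysed in IP-One detection reagents. Higher IP1 lowers the TR-FRET signal.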
# ALOX12 inhib – qHTS Assay for Inhibitors of 12-hLO (12-human lipoxygenase); purified 12-hLO, xylenol orange hydroperoxide absorbance; 150,000 tested, 0.12% active; Potency, µM (series often up to 57.1 µM), inactives show at the highest dose activity change, negative = inhibition, actives largely listed as inhibitors; Polyunsaturated fatty acid lipoxygenase ALOX12 (Homo sapiens), P18054; also: potency is read from the fitted curve at half-maximal effect; % is scaled to controls: 0 for no effect and ±100 for the full control effect; nearly all actives have a fitted effect of over 55% in size
#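 Purified human 12hLO (150 nM), preincubated 15 min with compound, then 40 uM arachidonic acid for 30 min, room temperature, Hepes pH 7.0 with 0.01% Triton X-100. Hydroperoxide detected by ferrous iron/xylenol orange; 573/405 nm absorbance ratio gives reaction progress.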
# HttQ103 aggreg – qHTS Multiplex Assay to Identify Dual Action Probes in a Cell Model of Huntington: Aggregate Formation (GFP); PC12 HttQ103-GFP aggregates, Acumen cytometry, 40 h; Potency, µM (doses to about 46.1 µM), without a hit: top-dose activity change, negative = inhibition, actives largely listed as inhibitors; 220,000 tested, 1.1% active; also: potency is read from the fitted curve at half-maximal effect; % is scaled to controls: 0 for no effect and ±100 for the full control effect; nearly all actives have a fitted effect of over 60% in size
#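 Steps: seed 1500 PC12 HTTQ103-GFP cells/well; add tebufenozide, 100 nM final; add compound titration; add ATPLite reagent; quantify GFP aggregates by laser scanning cytometry.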
# HTT cytoprotect – qHTS Multiplex Assay to Identify Dual Action Probes in a Cell Model of Huntington: Cytoprotection (ATP). PC12 HTT-Q103 induced, cytoprotection, ATP luminescence, 40 h. Potency, µM (series often up to 56.4 µM), without a hit: cytoprotection (ATP increase), most hits filed as activators. 230,000 tested, 0.14% active; also: potency is read from the fitted curve at half-maximal effect; % of control where 0% means no effect; nearly all actives have a fitted effect of over 45% in size
#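 PC12 cells with ecdysone-inducible HTT exon 1 Q103-GFP, induced with 100 nM tebufenozide and co-treated with library compounds in a dose series (1536-well, 1500 cells/well). Cytoprotection read as ATP content by ATPlite luminescence.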
# * hit, by the source's call; ? = inconclusive; · = no result given; [ ] = remark or other dose. An excerpt weighted towards active compounds, which were near 3.3% of everything screened. Unless noted, calls follow the shape of the dose curve; as a rule, active = well fitted curve in the direction sought with a large enough effect; inconclusive = small, poorly fitted or top-dose-only effect, or another doubt; inactive = no such curve, though single readings can be large; an effect the other way counts as inactive or inconclusive.
SMILES,NPSR antag,PNC inhibitor,IMPase cell inh,ALOX12 inhib,HttQ103 aggreg,HTT cytoprotect
CCCc1nnc(N2C(=O)c3cccc4cccc(c34)C2=O)s1,-6.2%[46.1 µM],20.7,-6.7,-1.8%,2.6%,12.7%
OC[C@@H]1O[C@@H](n2cnc3c(N[C@@H]4C[C@@H]5CC[C@H]4C5)ncnc32)[C@@H](O)[C@H]1O,·,·,2.6,-5.1%,·,-15.8%[1.9 µM]
CCCCC(=O)Nc1sc(C(=O)N(CC)CC)c(C)c1C(=O)OC,?,-100.0*,0.6,-4.0%,5.0%,0.6%[10 µM]
Cc1cc(Nc2cccc([N+](=O)[O-])c2)n2c(nc3ccccc32)c1C#N,-15.1%[46.1 µM],-9.3,-3.3,2.5%,2.82µM*,-1.7%[10 µM]
CC(C)c1ccc(NS(=O)(=O)c2ccc3nc(-c4ccccc4)[nH]c3c2)cc1,·,·,4.8,·,·,·
Cc1cnc(C)c(N2CCN(Cc3nc(-c4ccccc4)no3)CC2)n1,12.4%,·,·,·,-3.3%[9.22 µM],0.6%[10 µM]
CCCc1ccc(OCC(=O)Nc2sc3c(c2C(=O)OCC)CCC(C(C)(C)C)C3)cc1 (stereo not drawn),·,·,1.2,·,·,·
COc1ccc(C(=O)N2CCC(C(=O)Nc3ccccc3OC)CC2)cc1,-9.7%[46.1 µM],-84.6*,3.7,-2.3%,-16.4%,4.9%[10 µM]
[O-][n+]1ccccc1SSc1cccc[n+]1[O-],·,·,·,·,5.01µM*,-98.4%
COc1ccc(N=Cc2cc(Cc3ccccc3Cl)cc([N+](=O)[O-])c2O)cc1OC,-24.5%,·,·,·,22.4µM*,35.5µM*
O=C(O)c1cc2c(ccc3ccccc32)o1,-2.5%[46.1 µM],-16.6,-10.0,-4.1%,17.8µM*,-36.0%
CCS(=O)(=O)c1c(S(=O)(=O)CC)c2cc(C(C)(C)C)ccn2c1C(=O)c1ccc(F)cc1,·,·,-6.9,·,·,·
COCCNC(=O)COC(=O)c1nsc(Cl)c1Cl,-6.7%[46.1 µM],-108.8*,0.9,6.8%,15.0%,-13.2%
Cc1ccccc1-n1nnnc1Sc1nnnn1-c1ccccc1,-5.6%[46.1 µM],0.2,5.7,1.4%,14.1µM*,-62.5%
NCC1O[C@@H](OC2C(N)C[C@H](N)[C@@H](O[C@H]3OC(CO)C(O)C(N)C3O)C2O)C(N)C(O)C1O (stereo partly drawn),·,·,·,24.2%,·,-38.1%
O=C(Nc1ccc2nc(-c3ccco3)c(-c3ccco3)nc2c1)N1CCCCCC1,10µM*,?,7.9,-10.9%,?,-19.1%[10 µM]
COc1ccc(NC(=O)c2cccc(S(=O)(=O)Nc3ccc(Br)cc3)c2)cn1,-8.2%[46.1 µM],?,3.6,?,?,-2.4%[10 µM]
O=C1c2cccc3c(O)ccc(c23)C(=O)N1Cc1ccccc1,-6.5%[46.1 µM],-90.3*,-11.2,-3.5%,10µM*,-34.3%
O=C(/C=C/c1ccco1)NCC1(c2ccccc2)CCCC1,-16.2%,-109.2*,·,-3.6%,3.8%,5.7%[10 µM]
CCOC(=O)C1CCN(C(=O)COc2ccc(Br)cc2Br)CC1,-36.1%,·,·,·,-6.6%[9.22 µM],-21.4%[10 µM]
COCCNc1oc(-c2ccc(C)cc2)nc1C#N,-2.8%[46.1 µM],?,-1.4,-5.4%,-7.2%,2.6%
Cc1[nH]ccc(=O)c1OCc1c(F)cccc1Cl,0.2%,·,·,·,-8.4%,-13.1%
c1ccc(CCc2nn3c(Cn4cnc5ccccc54)nnc3s2)cc1,-20.1%[46.1 µM],6.7,3.2,5.8%,-28.7%,6.9%
Cc1c(OCc2ccccc2)c(=O)ccn1Cc1ccc(Cl)cc1,?,18.3,4.6,-3.2%,-18.0%,5.8%
CCCNC(=O)CCSc1nc(-c2ccc3c(c2)OCO3)cc(C(F)(F)F)n1,·,·,7.3,·,·,·
SMILES,NPSR antag,PNC inhibitor,IMPase cell inh,ALOX12 inhib,HttQ103 aggreg,HTT cytoprotect
CCn1cc(C(=O)O)c(=O)c2cnc(N3CCCC3)nc21,·,·,-1.7[20.6 µM],-0.8%,-8.0%[20.6 µM],?
Cc1csc(B(O)O)c1,·,·,·,2.8%,·,-33.6%
CN(C)C(=O)CN(c1ccc2c(c1)OCO2)S(C)(=O)=O,-6.4%[46.1 µM],-106.5*,2.2,0.8%,17.5%,-17.8%
COc1ccc(CCNc2ncnc3c2oc2ccccc23)cc1OC,-16.0%[46.1 µM],-6.6,14.8,-4.3%,2µM*,-43.9%
O=C(CNC(=O)c1ccccc1)N/N=C/c1cc(Br)ccc1O,-23.1%,-28.1,·,-13.3%,3.16µM*,·
Clc1ccc(CCNC(c2nnc(-c3ccccc3)o2)c2ccccc2Cl)cc1 (stereo not drawn),·,·,2.4,·,·,·
CCOC(=O)c1sc(=NC(=O)c2ccc(S(=O)(=O)N3CC(C)OC(C)C3)cc2)n(C)c1C (stereo not drawn),10µM*,-18.1,?,-6.1%,4.3%,3.1%
O=C(NCC1COc2ccccc2O1)C1CCCN(S(=O)(=O)c2cccc3nsnc23)C1 (stereo not drawn),-22.7%[46.1 µM],29.4,8.9,1.6%,-25.0%,-23.8%
CC(NC(=O)C(NC(=O)C1CCCN1C(=O)OC(C)(C)C)C(C)C)C(N)=O (stereo not drawn),15.8%,-94.4*,-5.7,2.9%,-6.8%,0.5%[10 µM]
COc1ccccc1/C=N/NC(=O)CNC(=O)c1ccccc1,-17.1%,·,·,·,12.0%[9.22 µM],5.2%[10 µM]
CCOC(=O)CSc1nc2cc(C(=O)N3CCC(C(N)=O)CC3)ccc2c(=O)n1-c1ccccc1,13.0%[46.1 µM],-13.0,5.7,-4.8%,2.82µM*,-16.7%
O=C(O)c1cc(-c2ccncc2)nc2ccccc12,·,·,·,4.7%[11.4 µM],·,-10.6%[10 µM]
COc1cccc(-c2csc(NC3OC(=O)c4c3ccc(OC)c4OC)n2)c1 (stereo not drawn),-0.4%[7.67 µM],·,·,·,3.1%[9.22 µM],-7.1%[10 µM]
O=C(CNC(=O)c1ccc(F)cc1)N/N=C/c1cn[nH]c1-c1ccccc1,11.9%,-90.2*,·,-1.2%,-17.8%,6.8%[10 µM]
COc1ccccc1C(=O)Nc1ccc2nc(SCC(=O)N(C)C)sc2c1,-1.3%,-113.8*,·,-1.8%,9.3%,·
O=C(/C=C/c1ccco1)NC(=S)Nc1nc(-c2ccc3ccccc3c2)cs1,1.26µM*,4.5,·,3.7%,20.8%,·
CCOCCCNC(=O)CSc1nc2nc(C)c(Cc3ccccc3)c(C)n2n1,-1.0%,·,·,·,8.6%,-16.0%
